Rows were chosen to be rich in hits. Some 3.1% of all compounds tested hit in one or more screens of this group.
SIRT5 inh = SIRT5 desuccinylase inhibitors, primary screen, biochemical, fluorescence imaging, single point, set 5; NAD-dependent protein deacylase sirtuin-5, mitochondrial (Homo sapiens), Q9NXA8; Purified SirT5, succinyl-peptide AMC, trypsin-coupled fluorescence; inhibition, % at 15 µM; 1.1% of 330,000 active; AID 652115, 2013; in the data active means inhibition above about 15%
Target sequence (Q9NXA8 whole entry, looked up): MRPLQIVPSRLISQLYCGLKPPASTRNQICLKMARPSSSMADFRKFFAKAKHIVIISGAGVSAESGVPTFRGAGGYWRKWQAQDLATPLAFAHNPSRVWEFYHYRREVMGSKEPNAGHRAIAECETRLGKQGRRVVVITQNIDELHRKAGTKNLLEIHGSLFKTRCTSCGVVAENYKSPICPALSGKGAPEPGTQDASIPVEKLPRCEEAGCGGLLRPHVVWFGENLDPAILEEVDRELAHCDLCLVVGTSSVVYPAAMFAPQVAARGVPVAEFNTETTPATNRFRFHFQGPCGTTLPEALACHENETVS
ERAP1 HTS inh = human ERAP1 aminopeptidase inhibitors, primary screen, biochemical, single point, plate reader. 0.15% of 340,000 active. inhibition, % at 10.7 µM. Endoplasmic reticulum aminopeptidase 1 (Homo sapiens), Q9NZ08. recombinant ERAP1, Leu-AMC fluorescence, 60 min. AID 652197, 2013;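 active means mean replicate inhibition of at least 30%, or all replicates individually reaching that 30% level; inactive means mean below 30% and not every replicate reaching it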
FGF22 binding = binders of human FGF22 protein, primary screen, FGF22 synaptogenesis inhibitor project, biophysical, thermal shift, single point; Fibroblast growth factor 22 (Homo sapiens), Q9HCT0; AID 651658, 2012; activity (Tm shift, normalised), % at 9.99 µM; recombinant FGF22 thermal shift, SYPRO orange fluorescence; percent of sucrose octasulfate shift, DMSO zero; 1.5% of 340,000 active;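 active means mean Tm shift, scaled 0 neutral to 100 positive control, at about 1.3% or above, every replicate too, limit read from the data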
Target sequence (Q9HCT0 whole entry, looked up): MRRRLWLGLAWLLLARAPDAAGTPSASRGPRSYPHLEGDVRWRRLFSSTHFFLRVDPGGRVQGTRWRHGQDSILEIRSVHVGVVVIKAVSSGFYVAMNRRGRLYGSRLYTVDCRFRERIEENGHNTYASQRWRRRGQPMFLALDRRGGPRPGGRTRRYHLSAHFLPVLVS
CASP6 VEID inh = human caspase-6 inhibitors, primary screen, biochemical, VEID-R110 fluorescence, single point, set 2 | inhibition, % at 12.5 µM | purified caspase-6, Z-VEID-R110 cleavage fluorescence | AID 686996, 2013 | 0.53% of 350,000 active | P55212;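 active means mean inhibition across replicates at least about 35%, with every replicate also reaching that limit, limit read from the data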
Of the large screens only hits and unclear results are named; the others gave an inactive call.

CC(=O)N1C[C@H]2CON(C)[C@H]2C[C@H]1c1cccc(N2CCOCC2)c1	ERAP1 HTS inh 108
Cc1ccc(S(=O)(=O)N(C)C[C@H]2Oc3ccc(NC(=O)CCN4CCOCC4)cc3CC(=O)N([C@H](C)CO)C[C@H]2C)cc1	none
CCOc1cc(/C=C2\C(=O)NN(c3ccccc3)C2=O)cc([N+](=O)[O-])c1O	CASP6 VEID inh 37
Cc1noc(C)c1S(=O)(=O)Nc1ccc2c(c1)C(=O)N([C@@H](C)CO)C[C@@H](C)[C@H](CN(C)CC1CC1)OCCCC[C@H](C)O2	none (no result: SIRT5 inh, ERAP1 HTS inh, CASP6 VEID inh)
Cc1ccc(OCc2nnc(N)s2)cc1	FGF22 binding 43.6
O=S(=O)(c1ccc(Cl)cc1)N1CCN(Cc2ccc(O)c3ncccc23)CC1	none
COc1ccccc1CNC(=O)C[C@H]1CC[C@@H]2[C@H](COC[C@H](O)CN2C(=O)Nc2ccc(F)cc2)O1	none
CN(CC(=O)NCCN1CCOCC1)S(=O)(=O)c1ccc(Cl)cc1	FGF22 binding 43.1 (no result: SIRT5 inh)
CCOc1cc(/C=N/N2CCN(Cc3ccccc3)CC2)ccc1O	none
Cc1ccccc1S(=O)(=O)N1C[C@H](O)COC[C@H]2O[C@H](CC(=O)N3CCN(C)CC3)CC[C@@H]21	none
COc1ccc(CN=C(N)N=C(N)N)cc1Cl	CASP6 VEID inh 56
O=C(O)C(=Cc1ccncc1)c1cccc2ccccc12	FGF22 binding 43 (no result: SIRT5 inh)
Cc1ccc2nc(-c3cccs3)oc(=O)c2c1	FGF22 binding 43
Cc1nc(NC(=O)C2CC2)sc1C	SIRT5 inh 22
CCOC(=O)CSc1ncnc2c(C(=O)OCC)c3n(c12)CCC3	FGF22 binding 43
Cc1csc(NC(=O)c2cc(-c3ccncc3)nc3ccccc23)n1	FGF22 binding 44
O=C(Cc1ccc(Cl)cc1)NCC(=O)N1CCC2(CC1)NCCc1[nH]cnc12	FGF22 binding 43 (no result: SIRT5 inh)
CCOC(=O)C1(CCOc2ccccc2)CCN(Cc2nccn2CC)CC1	none
CN1C(=O)c2cc(NC(=O)C3CCCC3)ccc2OC[C@@H]2O[C@@H](CC(=O)NCC(F)(F)F)CC[C@H]21	none
O=C(NCC[C@H]1CC[C@@H](NS(=O)(=O)c2ccc(F)cc2)[C@@H](CO)O1)Nc1ccc(F)cc1	none
Cn1c(SCc2nc(-c3ccc(Cl)cc3)no2)nnc1-c1cccs1	SIRT5 inh 33.2 (no result: FGF22 binding)
CC(C)OC(=O)c1c(NC(=O)C2CC=CCC2C(=O)O)sc2c1CCCCC2 (stereo not given)	none (no result: SIRT5 inh)
C[C@@H]1CN([C@H](C)CO)S(=O)(=O)c2ccc(C#CC3CC3)cc2O[C@H]1CN(C)Cc1ccc(F)cc1	SIRT5 inh 16
CN1C(=O)c2cc(NC(=O)c3ccccc3Cl)ccc2OC[C@H]2O[C@H](CC(=O)NCC(F)(F)F)CC[C@H]21	none
C[C@H](CO)N1C[C@H](C)[C@H](CN(C)C(=O)c2ccc3c(c2)OCO3)Oc2cc(/C=C/c3ccccc3)ccc2S1(=O)=O	SIRT5 inh 29
C/C(=N\NC(=O)c1cccs1)c1c(O)cc(C)oc1=O	none
O=C(C[C@@H]1C=C[C@@H](NC(=O)CC2CC2)[C@H](CO)O1)NCc1ccccc1	none (no result: FGF22 binding)
COc1cccc(/C=N/Nc2ccc([N+](=O)[O-])cc2)c1O	none
CCC(=O)N1CC2(C1)CN(C(=O)Nc1ccccc1F)[C@@H](CO)c1[nH]c3cc(OC)ccc3c12	none
C[C@H](O)C#Cc1ccc2c(c1)O[C@H](CN(C)Cc1ccc(-c3ccccc3)cc1)[C@@H](C)CN([C@@H](C)CO)S2(=O)=O	SIRT5 inh 30.3
O=C1OCC/C1=C1/NCCNC1=O	FGF22 binding 44 (no result: SIRT5 inh)
C=CCNC(=O)/C(C#N)=C/c1ccc2c(c1)OCCO2	FGF22 binding 43.5
C[C@H](CO)N1C[C@H](C)[C@@H](CN(C)C(=O)Nc2cccc(F)c2)Oc2cc(/C=C/c3ccccc3)ccc2S1(=O)=O	none
CCCOP(=O)(c1ccc(N(C)C)cc1)C(Nc1ccccc1)c1ccc(N(C)C)cc1 (stereo not given)	SIRT5 inh 29
COc1ccccc1CC(NC(C)=O)C(=O)NC1CCN(C(=O)c2ccc([N+](=O)[O-])cc2)CC1 (stereo not given)	FGF22 binding 44
COc1ncnc2c1ncn2CCCN1CCN(Cc2cccc3ccccc23)CC1	SIRT5 inh 26
Cc1cccc(N2CCN(C(=O)c3ccccn3)CC2C)c1 (stereo not given)	FGF22 binding 43
Cc1ccc(CN2CCC(CO)(CC3CCCCO3)CC2)o1 (stereo not given)	none
COC(=O)[C@@H]1[C@@H](CO)[C@@H]2Cn3c(ccc(C4=CCCCC4)c3=O)[C@@H]2N1Cc1ccc2c(c1)OCO2	none (no result: SIRT5 inh)
Cc1noc(C)c1S(=O)(=O)Nc1ccc2c(c1)C(=O)N([C@@H](C)CO)C[C@H](C)[C@H](CN(C)C(=O)c1ccncc1)OCCCC[C@@H](C)O2	none
C[C@@H]1CN([C@H](C)CO)C(=O)c2cc(/C=C/c3ccccc3)cnc2O[C@H]1CN(C)Cc1cccnc1	none
CCNC(=O)[C@@H]1[C@@H](CO)[C@@H]2Cn3c(ccc(-c4ccccc4)c3=O)[C@@H]2N1CC1CC1	none
CSCCC(NS(=O)(=O)c1ccccc1F)C(=O)NCC(C)(C)N1CCOCC1 (stereo not given)	CASP6 VEID inh 54
C[C@H]1CN([C@@H](C)CO)C(=O)c2cccc(NS(C)(=O)=O)c2O[C@@H]1CN(C)CC1CC1	none
C[C@H]1CN([C@@H](C)CO)S(=O)(=O)c2ccc(/C=C/c3ccccc3)cc2O[C@H]1CN(C)C(=O)c1ccc2c(c1)OCO2	SIRT5 inh 22 (no result: FGF22 binding)
COc1cccc(C#Cc2ccc([C@H]3[C@H]4CN(C(C)=O)CC(=O)N4[C@H]3CO)cc2)c1	none (no result: FGF22 binding)
COc1ccc(/C=C2\C(=O)NC(=O)c3ccccc32)cc1OC	CASP6 VEID inh 93 (no result: SIRT5 inh)
CC(=O)Nc1cn(-c2ccccc2)nc1-c1ccccc1	none (no result: ERAP1 HTS inh)
C[C@H]1CCCCO[C@H](CN(C)C)[C@@H](C)CN([C@@H](C)CO)C(=O)c2cc(NS(C)(=O)=O)ccc2O1	none (no result: FGF22 binding)
NC(=O)c1cc(-c2ccccc2)sc1NC(=O)CN1CCCCC1	FGF22 binding 43
C[C@H](CO)N1C[C@H](C)[C@@H](CN(C)S(=O)(=O)c2ccccc2)Oc2ccc(NC(=O)Nc3ccc(C(F)(F)F)cc3)cc2CC1=O	SIRT5 inh 19
CCOc1ncccc1C(=O)OCC(=O)NCc1cccs1	none
CO/N=C/C(=N\Nc1ccc(OC)cc1)C(=O)c1ccc(F)cc1	none
COc1ccc(OCc2n(CC(=O)OC3CC(C)CCC3C(C)C)c3ccccc3[n+]2C)cc1 (stereo not given)	none
